Assay results as given in the supplement of paper PMC13380429.

tested on: Vero E6 infected with SARS-CoV-2; assay: morphology score (similarity to uninfected cells); higher = more like uninfected cells; details: 24 h

Row | SMILES | morphology score
1 | C=CCN(C)CCCCCCOc1ccc(C(=O)c2ccc(Br)cc2)c(F)c1 (10 µM) | 0.728
2 | CC1=NN(c2ccc(C)c(C)c2)C(=O)/C1=N\Nc1cccc(-c2cccc(C(=O)O)c2)c1O [eltrombopag] (10 µM) | 0.143
3 | C=C1CC[C@H](O)C/C1=C/C=C1\CCC[C@]2(C)[C@@H]([C@H](C)CCCC(C)(C)O)CC[C@@H]12 [calcifediol] (10 µM) | -0.0147
4 | C=C(c1ccc(C(=O)O)cc1)c1cc2c(cc1C)C(C)(C)CCC2(C)C [bexarotene] (10 µM) | 0.18
5 | OC[C@H]1O[C@@H](Oc2ccc(O)cc2)[C@H](O)[C@@H](O)[C@@H]1O [arbutin] (10 µM) | 0.104
6 | O=C(O)CCCO (10 µM) | 0.0908
7 | O=C(O)CCCc1c[nH]c2ccccc12 [3-indolebutyric-acid] (10 µM) | 0.123
8 | Cc1ccc(Cl)c(Nc2ccccc2C(=O)O)c1Cl [meclofenamic-acid] (10 µM) | 0.0323
9 | Cn1c(=O)n(-c2ccc(C(C)(C)C#N)cc2)c2c3cc(-c4cnc5ccccc5c4)ccc3ncc21 (10 µM) | 0.0712
10 | Cc1cc(N)c2ccccc2[n+]1CCCCCCCCCC[n+]1c(C)cc(N)c2ccccc21 [dequalinium] (10 µM) | 0.175
11 | O=C1NC(=O)c2cc(Nc3ccccc3)c(Nc3ccccc3)cc21 (10 µM) | 0.39
12 | C=C1/C(=C\C=C2/CCC[C@]3(C)[C@@H]([C@H](C)/C=C/[C@@H](O)C4CC4)CC[C@@H]23)C[C@@H](O)C[C@@H]1O [calcipotriol] (10 µM) | -0.273

tested on: Vero E6 infected with SARS-CoV-2; assay: SARS-CoV-2 infection rate relative to infected DMSO; higher = more infection, active = 60 or less; details: 24 h

Row | SMILES | SARS-CoV-2 infection rate
13 | C[C@]12CCC(=O)C=C1[C@@H]1C[C@@H]1[C@H]1[C@@H]3[C@@H]4C[C@@H]4[C@@]4(CCC(=O)O4)[C@@]3(C)CC[C@@H]12 [drospirenone] (10 µM) | 101% (inactive)
14 | CCCCC/C=C\C/C=C\C/C=C\C/C=C\CCCC(=O)Nc1ccc(O)cc1 (10 µM) | 106% (inactive)
15 | CC(=O)Nc1cccc(-n2c(=O)n(C3CC3)c(=O)c3c(Nc4ccc(I)cc4F)n(C)c(=O)c(C)c32)c1 [trametinib] (0.833333 µM) | 89% (inactive)
16 | CCN(CC)CCNC(=O)c1c(C)[nH]c(/C=C2\C(=O)Nc3ccc(F)cc32)c1C [sunitinib] (0.833333 µM) | 99% (inactive)
17 | Cc1ncc(OC[C@@]2(c3cccc(F)c3)C[C@H]2C(=O)Nc2ccc(F)cn2)c(C)n1 [lemborexant] (10 µM) | 112% (inactive)
18 | Cc1ccccc1/N=N/c1ccc(NC(=O)c2ccnn2C)c(C)c1 (10 µM) | 109% (inactive)
19 | COc1cccc([C@@H](C)NCCCc2ccccc2Cl)c1 [tecalcet] (10 µM) | 50.5% (active)
20 | C=C1C(=O)O[C@@H]2[C@H]3O[C@]3(C)CC/C=C(\C)CC[C@@H]12 [parthenolide-(alternate-stereo)] (0.833333 µM) | 106% (inactive)
21 | CC1(C)Cc2c(-c3ccccc3)c(-c3ccc(Cl)cc3)c(CC(=O)O)n2C1 [licofelone] (10 µM) | 105% (inactive)
22 | N=C(N)NCCC[C@H](NC(=O)[C@@H]1CCCN1C(=O)[C@@H]1CSSC[C@H](N)C(=O)N[C@@H](Cc2ccc(O)cc2)C(=O)N[C@@H](Cc2ccccc2)C(=O)N[C@@H](CCC(N)=O)C(=O)N[C@@H](CC(N)=O)C(=O)N1)C(=O)NCC(N)=O [vasopressin] (10 µM) | 95.5% (inactive)
23 | O=C(/C=C/c1c(C(=O)O)[nH]c2cc(Cl)cc(Cl)c12)Nc1ccccc1 [gavestinel] (10 µM) | 108% (inactive)
24 | COc1cc2ncnc(Nc3ccc(O)c(Br)c3)c2cc1OC (10 µM) | 103% (inactive)
25 | Cc1cc(Nc2nc(N[C@@H](C)c3ncc(F)cn3)ncc2Cl)[nH]n1 (10 µM) | 108% (inactive)
26 | O=c1ccc2ccccc2o1 [coumarin] (10 µM) | 89.5% (inactive)
27 | O=C(O)CCn1c2c(c3ccccc31)C[C@H](NS(=O)(=O)c1ccc(F)cc1)CC2 [ramatroban] (10 µM) | 102% (inactive)
28 | CCCCC/C=C\C=C\CCCCCCCCC(=O)O [trans-10,cis-12-conjugated-linoleic-acid] (10 µM) | 104% (inactive)
29 | Cc1c(Cl)cccc1Nc1ccccc1C(=O)O [tolfenamic-acid] (10 µM) | 110% (inactive)
30 | CC[C@@H](C)c1ccc(NC(=O)Cn2cnc3c2c(=O)n(C)c(=O)n3C)cc1 (racemic) (10 µM) | 92% (inactive)
